Results from PubChem BioAssay AID1159580 (chemical genetic matrix, 2015).
Where “and” joins values, the source holds several entries; their conditions need not be identical. Equal entries are not always repeated. Screen size: about 5,500 compounds; about 2,000 (36%) were called active. Another 18% or so got no clear call; they are omitted. Rule as the data show it: active = normalized growth mostly below about 0.91 (no sharp cut-off); inconclusive = no clear call, values can overlap the other calls; inactive = mostly above about 0.92. This is one part of the list.

Assay: chemical genetic growth profiling, strain panel (AID 1159580);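 also: tested at 20 µM; growth read once vehicle control cultures reached saturation at 30 °C; 1 = growth at the plate median or of vehicle wells; lower values mean less growth of the strain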
Conditions: S. cerevisiae deletion strains, growth OD

Measured: normalized growth

CCC(N)C(O)c1ccc(O)c(O)c1 (configuration not stated)
inactive: locus YAL013W, strain DEP1, hits give low values 1.02 | locus YAL021C, strain ccr4, hits give low values 1 | locus YAL026C, strain drs2, hits give low values 0.987 | locus YAL030W, strain snc1, hits give low values 0.986 | locus YBL061C, strain skt5, hits give low values 0.99 | locus YBR009C, strain hhf1, hits give low values 0.986 | locus YBR021W, strain FUR4, hits give low values 0.995 | locus YBR023C, strain chs3, hits give low values 0.994 | locus YBR171W, strain sec66, hits give low values 0.976 | locus YBR229C, strain ROT2, hits give low values 1.02 | locus YBR231C, strain swc5, hits give low values 0.984 | locus YBR279W, strain paf1, hits give low values 0.991 | locus YCL011C, strain gbp2, hits give low values 0.996 | locus YCL016C, strain dcc1, hits give low values 0.998 | locus YCL029C, strain bik1, hits give low values 0.992 | locus YCL061C, strain MRC1, hits give low values 0.991 | locus YCL069W, strain vba3, hits give low values 1 | locus YCR088W, strain abp1, hits give low values 0.997 | locus YDL005C, strain med2, hits give low values 0.993 | locus YDL035C, strain GPR1, hits give low values 1.02 | locus YDL040C, strain nat1, hits give low values 0.99 | locus YDL074C, strain BRE1, hits give low values 1 | locus YDL101C, strain DUN1, hits give low values 1.01 | locus YDL134C, strain PPH21, hits give low values 1 | locus YDL185W, strain tfp1, hits give low values 0.968 | locus YDL192W, strain arf1, hits give low values 0.998 | locus YDR001C, strain nth1, hits give low values 0.99 | locus YDR069C, strain doa4, hits give low values 0.981 | locus YDR101C, strain arx1, hits give low values 0.995 | locus YDR137W, strain rgp1, hits give low values 1.02 | locus YDR150W, strain NUM1, hits give low values 1.02 | locus YDR159W, strain sac3, hits give low values 0.965 | locus YDR162C, strain NBP2, hits give low values 1.02 | locus YDR195W, strain ref2 0.931 | locus YDR297W, strain sur2, hits give low values 0.991 | locus YDR318W, strain mcm21, hits give low values 0.977 | locus YDR334W, strain swr1, hits give low values 0.994 | locus YDR335W, strain msn5, hits give low values 0.993 | locus YDR388W, hits give low values 0.993 | locus YDR392W, strain spt3, hits give low values 0.934 | locus YDR502C, strain sam2, hits give low values 0.998 | locus YEL003W, strain gim4, hits give low values 0.997 | locus YEL037C, strain rad23, hits give low values 1.02 | locus YEL061C, strain CIN8 (second series), hits give low values 0.988 | locus YEL061C, strain CIN8, hits give low values 1.01 | locus YER015W, strain faa2, hits give low values 0.984 | locus YER016W, strain bim1, hits give low values 0.989 | locus YER110C, hits give low values 0.985 | locus YER111C, strain swi4, hits give low values 0.989 | locus YER155C, strain BEM2 (second series), hits give low values 0.979 | locus YER155C, strain BEM2, hits give low values 1.01 | locus YER167W, strain BCK2, hits give low values 1.03 | locus YFR010W, strain ubp6, hits give low values 0.983 | locus YGL078C, strain dbp3, hits give low values 1 | locus YGL086W, strain mad1, hits give low values 0.988 | locus YGL167C, strain pmr1, hits give low values 0.985 | locus YGL173C, strain kem1, hits give low values 0.998 | locus YGL227W, strain vid30, hits give low values 0.983 | locus YGL240W, strain doc1, hits give low values 0.96 | locus YGL248W, strain PDE1, hits give low values 1.01 | locus YGL253W, strain hxk2, hits give low values 1.01 | locus YGR078C, strain PAC10, hits give low values 0.991 | locus YGR135W, strain pre9, hits give low values 0.993 | locus YGR229C, strain SMI1, hits give low values 1.02 | locus YGR252W, strain gcn5, hits give low values 1.04 | locus YHR013C, strain ard1, hits give low values 0.989 | locus YHR027C, strain rpn1, hits give low values 0.985 | locus YHR030C, strain SLT2, hits give low values 1.01 | locus YHR079C, strain IRE1 (second series), hits give low values 0.986 | locus YHR079C, strain IRE1, hits give low values 1.02 | locus YHR094C, strain hxt1, hits give low values 0.988 | locus YHR129C, strain ARP1, hits give low values 1.01 | locus YHR142W, strain chs7, hits give low values 1.01 | locus YHR200W, strain rpn10, hits give low values 0.994 | locus YIL066C, strain RNR3, hits give low values 1.01 | locus YIL073C, strain SPO22, hits give low values 1.03 | locus YIL125W, strain kgd1, hits give low values 0.995 | locus YIR030C, strain dcg1, hits give low values 0.987 | locus YJL092W, strain hpr5, hits give low values 0.99 | locus YJL095W, strain BCK1 (second series), hits give low values 0.991 | locus YJL095W, strain BCK1, hits give low values 1 and 1.01 | locus YJL115W, strain asf1, hits give low values 0.992 | locus YJL129C, strain trk1, hits give low values 0.993 | locus YJL134W, strain LCB3, hits give low values 1.01 | locus YJL154C, strain vps35, hits give low values 0.993 | locus YJL164C, strain tpk1, hits give low values 0.994 | locus YJL166W, strain qcr8, hits give low values 0.988 | locus YJL168C, strain set2, hits give low values 0.99 | locus YJL187C, strain SWE1 (second series), hits give low values 0.996 | locus YJL187C, strain SWE1, hits give low values 0.983 | locus YJR043C, strain POL32, hits give low values 0.975 | locus YJR066W, strain TOR1, hits give low values 0.983
